The source of these data is ChEMBL document CHEMBL3988442, “University of Dundee, Small-Polar-MMV Screening Library” (2021).

The campaign covered roughly 48,000 compounds. About 13,000 (27%) showed an effect of 50% or more. The list shows a part of the results.

This assay deals with Wolbachia pipientis. The assay is described as follows: Anti-Wolbachia Cell-Based Screen. It is filed as functional. Set-up: scale not given: in the data most compounds retested in dose-response had high values. As to conditions: 5 µM.
Take `OCc1ccc(CNc2ccccc2CN2CCC(O)CC2)o1`: the “Percent Effect” value is recorded as -5.459%. The value for `COc1ccc(C2(C(=O)N3CC(c4cccnc4)C3)CC2(C)C)cc1` (stereo not drawn) was -12.52%; that for `O=C(O)C(F)(F)F.O=C1[C@H]2CN(S(=O)(=O)C3CC3)C[C@H]2CN1Cc1cccnc1` was 124.6%. `CC(=O)N1CCC(NC(=O)CN2CCCc3c(F)ccc(C)c32)CC1`: the “Percent Effect” value was determined as 96.3%. For `O=C1NCCCCC1SCc1coc(-c2ccc(F)cc2)n1` (stereo not drawn), the “Percent Effect” value is listed as -0.7587%. Under `COCCCN1CC2(CCCN(CCn3cc(Cl)cn3)C2)CCC1=O` (stereo not drawn) stands 116.7%; under `CN(Cc1cc(C2CC2)[nH]n1)C(=O)C(c1cccnc1)N1CCCC1` (stereo not drawn), 5.078%; under `COc1cccc2c1OCC(C(=O)N1CCC(N3CCSCC3)CC1)C2` (stereo not drawn), -10.16%. Under `CN(Cc1cccnc1)CC1CC12CCCC2` (stereo not drawn) stands 103.1%.

In the case of `Cc1c(S(=O)(=O)N2CCCC2c2nnc(-c3ccsc3)o2)cnn1C` (stereo not drawn), the “Percent Effect” value is on record as 130.9%. For `c1ccc2c(c1)CC(n1ccnc1-c1cc3n(n1)CCCNC3)CO2` (stereo not drawn), the “Percent Effect” value amounted to 3.87%. `CN1CCC2(CCN(c3ncc(F)cn3)CC2)C1=O.O=C(O)C(F)(F)F`: the “Percent Effect” value is recorded as 5.555%.

As to `O=C(O)C(F)(F)F.O=C(O)C(F)(F)F.c1cncc(COCc2n[nH]c3c2CN(Cc2ccco2)C3)c1`, the “Percent Effect” value is listed as 1.979%. With `CC(C(=O)N1CCOCC1)n1nc(-c2cccs2)cc(N)c1=O` (stereo not drawn), the “Percent Effect” value stood at 87.73%. The value for `N#Cc1ccnc(N2CCN(C(=O)NC3CCS(=O)(=O)C3)CC2)c1` (stereo not drawn) was 5.841%. Under `O=C(O)C(F)(F)F.c1cnc(N2CCO[C@H]3CN(Cc4cc[nH]n4)C[C@H]32)cn1` stands -10.59%. For `CCc1nc(CN(CCc2ccccc2)C2CCN(C)CC2)no1`, the “Percent Effect” value is listed as 22.84%. `O=C(NCc1c(F)cccc1F)C1CN(C(=O)c2cnccn2)C1`: the “Percent Effect” value is -2.814%. As for `O=C(NC1(c2cccc(F)c2)CCOCC1)c1ccccn1`, the “Percent Effect” value was 10.14%. Under `COc1ncccc1NC(=O)N(Cc1ccc(C(N)=O)cc1)C1CC1` stands 99.11%; under `CS(=O)(=O)NCCN1CCSCC1c1ccc(Cl)cc1` (stereo not drawn), 7.054%; under `CN1CCC(CCNC(=O)c2ccc(N(C)S(C)(=O)=O)cc2Cl)CC1`, -5.905%.

In the case of `Cc1ccc2c(n1)N(CC(C)C)CCN(C(=O)Cc1ccccn1)C2.O=C(O)C(F)(F)F.O=C(O)C(F)(F)F`, the “Percent Effect” value was 1.939%. The value for `Cn1cc(N2C(=O)C[C@@H]3[C@@H]2CCN3C(=O)c2ccco2)cn1` was -4.812%. Turning to `Cc1cc(CN2CCC(CNC(=O)CN3CCCCCC3)C2)[nH]n1` (stereo not drawn), the “Percent Effect” value is on record as 4.399%.

Regarding `COCCN1CCC(c2ncc(C(=O)N3CCOCC3)c(C)n2)CC1`, the “Percent Effect” value worked out at 139.1%. Under `Cc1ccc(C(=O)Nc2ccc(N3CCC(O)CC3)c(C#N)c2)s1` stands -23.53%. Under `Cc1cc(N2CCC3(CCCN(CCO)C3=O)C2)nc2cc(Cl)ccc12` (stereo not drawn) stands 98.58%.
